Screening data (PubChem BioAssay)
HP1b binding inh: HTS for Inhibitors of HP1-beta Chromodomain Interactions with Methylated Histone Tails; Chromobox protein homolog 1 (Homo sapiens), P83916; AlphaScreen HP1-beta / biotin-H3K9me3 peptide binding; Potency, µM (top dose mostly 114 µM), for inactives: at the top dose activity change, negative = inhibition, most hits filed as inhibitors; hit rate 0.56% among 390,000; AID 540317, 2011; further: nearly all actives have a fitted effect of over 70% in size
Target sequence (P83916 whole entry, looked up): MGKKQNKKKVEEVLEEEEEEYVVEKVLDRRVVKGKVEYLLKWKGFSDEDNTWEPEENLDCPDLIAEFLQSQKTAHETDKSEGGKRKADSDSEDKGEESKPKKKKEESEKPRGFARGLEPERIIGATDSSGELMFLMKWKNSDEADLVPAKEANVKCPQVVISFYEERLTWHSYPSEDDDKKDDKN
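HP1-beta protein (50 nM final) preincubated 30 min at room temperature with biotinylated H3(1-18)K9me3 peptide (50 nM) in PBS pH 7.4, 0.01% Tween-20, then compound added for 30 min. AlphaScreen streptavidin donor/nickel chelate acceptor beads (10 ug/mL final), 30 min dark, luminescence read.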
JMJD2A Tudor: qHTS Assay for Inhibitors of JMJD2A-Tudor Domain; AlphaScreen JMJD2A-Tudor / H3K4me3 peptide binding; Potency, µM (series often up to 114 µM), inactives show top-dose activity change, negative = inhibition, hits mostly inhibitors; hit rate 4.4% among 390,000; further: on the % scale 0 is the no-effect control and ±100 the full control effect; nearly all actives have a fitted effect of over 50% in size
L3MBTL1 inh: qHTS Assay for the Inhibitors of L3MBTL1; Potency, µM (highest dose often 57.1 µM), without a hit: at the highest dose activity, negative = inhibition, usual class: inhibitors; Lethal(3)malignant brain tumor-like protein 1 (Homo sapiens), Q9Y468; hit rate 0.66% among 230,000; AlphaScreen L3MBTL1–H3K9me1 peptide binding; AID 485360, 2010; further: on the % scale 0 is the no-effect control and ±100 the full control effect; nearly all actives have a fitted effect of over 60% in size
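L3MBTL1 (50 nM) pre-complexed 30 min with biotinylated H3(1-15)K9me1 peptide (75 nM), then compounds added for 30 min at room temperature; AlphaScreen streptavidin donor/nickel chelate acceptor beads (10 ug/mL final) read after 30 min dark incubation.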
G9a inh: qHTS Assay for Inhibitors of Histone Lysine Methyltransferase G9a. G9a H3K9 monomethylation, AlphaScreen, 2 h. Potency, µM (titrated, usually from 102 µM), for the others: top-dose activity, negative = inhibition, actives largely listed as inhibitors. hit rate 8.8% among 350,000. AID 504332, 2011; further: on the % scale 0 is the no-effect control and ±100 the full control effect; nearly all actives have a fitted effect of over 75% in size
Target sequence (Q96KQ7 913-1193 limits assumed): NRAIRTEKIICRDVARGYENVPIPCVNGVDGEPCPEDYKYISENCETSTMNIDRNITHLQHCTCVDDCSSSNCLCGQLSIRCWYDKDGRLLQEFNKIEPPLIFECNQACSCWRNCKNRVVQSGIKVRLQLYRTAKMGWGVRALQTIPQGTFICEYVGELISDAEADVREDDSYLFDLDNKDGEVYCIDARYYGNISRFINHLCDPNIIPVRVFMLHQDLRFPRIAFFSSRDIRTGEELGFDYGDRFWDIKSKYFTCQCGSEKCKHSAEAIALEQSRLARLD
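AlphaScreen detection with an anti-monomethyl H3K9 antibody quantified product after a 2 h room-temperature reaction containing 500 nM biotinylated H3K9 peptide, 20 µM SAM and 20 nM enzyme, which had been preincubated 15 min with compound.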
Sfp inh: qHTS Assay for Inhibitors of Bacillus subtilis Sfp phosphopantetheinyl transferase (PPTase). hit rate 3.5% among 310,000. Biochemical Sfp PPTase activity, qHTS. Potency, µM, inactives show largest response in the series, negative = inhibition, most hits filed as inhibitors;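 further: the enzyme is Sfp with the accession as filed and its product quenches rhodamine fluorescence; 0% = enzyme reaction without inhibitor and -100% = no enzyme wells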
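Buffer: 50 mM Hepes-Na pH 7.6, 10 mM MgCl2, 0.01% Nonidet P-40, 0.01% BSA. Enzyme 15 nM, pre-exposed to compound 15 min; substrates then added and fluorescence change tracked over 30 min.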
BAZ2B inh: qHTS Assay for Inhibitors of BAZ2B. AlphaScreen BAZ2B-H3K14Ac peptide displacement. hit rate 4.4% among 360,000. AID 504333, 2011. Potency, µM (doses to about 114 µM), inactives show at the highest dose activity change, negative = inhibition, most hits filed as inhibitors. Bromodomain adjacent to zinc finger domain protein 2B (Homo sapiens), Q9UIF8; further: on the % scale 0 is the no-effect control and ±100 the full control effect; nearly all actives have a fitted effect of over 60% in size
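BAZ2B 50 nM plus b-H3(5-23)K14Ac 50 nM, PBS pH 7.4/0.01% Tween-20, 30 min RT; compound added (max 110 uM), 30 min RT; streptavidin donor/Ni-chelate acceptor beads 10 ug/mL final, 20 min dark; AlphaScreen read.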
* hit, by the source's call; [ ] = dose if it differs, or a comment. This is a sample that favours compounds with a hit; in the whole collection about 12% have one here. The call rests on the fitted dose curve; in most records, active means well fitted curve in the direction sought with a large enough effect; inconclusive means small, poorly fitted or top-dose-only effect, or another doubt; inactive means no such curve, though single readings can be large; an effect the other way counts as inactive or inconclusive. Potency means the concentration at half of the fitted maximal effect.

For O=C(O)/C=C\C(=O)NNC(=O)c1cc(-c2ccccc2)n[nH]1 the results were HP1b binding inh 20.2%, JMJD2A Tudor 25.1µM*, L3MBTL1 inh -16.7%, Sfp inh 50.1µM* and BAZ2B inh 28.2µM*.
Screening O=C(NCc1ccc2c(c1)OCO2)c1ccc2c(c1)N(Cc1c(F)cccc1Cl)C(=O)c1ccccc1S2 returned HP1b binding inh 7.8%, JMJD2A Tudor -21.7% and G9a inh 4.8%[59 µM].
CC(C)(C)n1cnc2cc(NCc3ccccc3Cl)ccc21 was read as HP1b binding inh inconclusive, JMJD2A Tudor 39.8µM*, G9a inh 15.8µM* and BAZ2B inh 31.6µM*.
Screening COc1cc(Br)c(CN2C(=O)NC3(CCCCCC3)C2=O)cc1OC returned HP1b binding inh 10.9%, JMJD2A Tudor -1.4%, G9a inh 44.7µM*, Sfp inh 8.8% and BAZ2B inh -7.2%.
`CCc1ccc(NC(=O)CSc2nnc(Cc3cccn3C)n2-c2ccc(F)cc2)cc1` gave HP1b binding inh -21.5%, JMJD2A Tudor inconclusive, L3MBTL1 inh -16.0%, G9a inh inconclusive, Sfp inh 13.9% and BAZ2B inh inconclusive.
Screening COc1ccc(-c2ccc3c(c2)S(=O)(=O)c2cccc(C(=O)NC[C@@H]4CCCO4)c2C3=O)cc1OC returned HP1b binding inh 11.6%, JMJD2A Tudor 39.8µM*, L3MBTL1 inh -1.0%, G9a inh 7.3%[2.33 µM] and BAZ2B inh inconclusive.
For COc1ccccc1N(CC(O)Cn1c(C)nc2ccccc21)S(=O)(=O)c1ccccc1 (stereo not given) the results were HP1b binding inh 27.8%, JMJD2A Tudor 0.7%[57.1 µM], L3MBTL1 inh 2.3%, G9a inh 19.1%[59 µM], Sfp inh 4.8% and BAZ2B inh -12.2%.
COc1ccc(OC)c(NC(=O)CCNS(=O)(=O)c2cccc3nonc23)c1 was read as HP1b binding inh 9.8%, JMJD2A Tudor 4.9%, G9a inh inconclusive, Sfp inh 15.7% and BAZ2B inh -3.7%.
Screening Cc1cc(C)n2nc(SCCCC(=O)c3ccc(F)cc3)nc2n1 returned HP1b binding inh 12.3%, JMJD2A Tudor -23.9%, L3MBTL1 inh 1.0%, G9a inh 50.1µM*, Sfp inh inconclusive and BAZ2B inh -10.0%.
CCOC(=O)C=Nc1c(N)n(C)c(=O)n(C)c1=O was read as HP1b binding inh 30.6%, JMJD2A Tudor inconclusive, L3MBTL1 inh -3.6%, G9a inh -25.0%[59 µM], Sfp inh -31.4% and BAZ2B inh -35.2%.
For COc1ccc(NC(=O)C2CCCN(S(=O)(=O)c3ccc4c(c3)CCCC(=O)N4)C2)c(OC)c1 (stereo not given) the results were HP1b binding inh -11.2%, JMJD2A Tudor -20.7%, G9a inh -4.9%[59 µM] and BAZ2B inh 6.3%[57.1 µM].
Screening Cc1cc(C(F)(F)F)nc(SCC(=O)NC2=NC(=O)C(C)S2)n1 (stereo not given) returned HP1b binding inh 4.4%, JMJD2A Tudor -24.7%, L3MBTL1 inh 5.4%, G9a inh inconclusive, Sfp inh -42.3% and BAZ2B inh 5.0%.
For O=C1CC(N2CCN(c3ccccc3F)CC2)C(=O)N1c1ccc(F)cc1 (stereo not given) the results were HP1b binding inh 38.9% and JMJD2A Tudor -17.7%.
CCN(CC(=O)Nc1ccc(NC(C)=O)cc1)C(=O)COc1ccccc1-c1ccccc1 was read as HP1b binding inh 34.1%, JMJD2A Tudor -14.2%, L3MBTL1 inh -1.2%, G9a inh 5.4%[2.33 µM] and BAZ2B inh -5.3%.
`CCOC(=O)N1CCN(S(=O)(=O)c2ccc(C(=O)N(CCN(CC)CC)c3nc4c(C)cccc4s3)cc2)CC1` gave HP1b binding inh -10.6%, JMJD2A Tudor inconclusive, G9a inh 50.1µM*, Sfp inh -3.4% and BAZ2B inh inconclusive.
For CC(C)CC(N)C(=O)NC(C)C(=O)O (stereo not given) the results were Sfp inh 2.5%.
Screening O=C(NCCn1c(C(F)(F)F)nc2ccccc21)[C@H]1CCCN1c1nc(CN2CCCCC2)cs1 returned HP1b binding inh 34.0%, JMJD2A Tudor -12.2%, L3MBTL1 inh -4.1%, G9a inh -27.5%, Sfp inh 14.1% and BAZ2B inh 0.8%.
O=C(COc1ccc(C(=S)N2CCOCC2)cc1Cl)Nc1ccccc1Cl was read as HP1b binding inh -24.4%, JMJD2A Tudor 2.4%, G9a inh 7.08µM*, Sfp inh 20µM* and BAZ2B inh 2.8%.
For CC(=O)c1cn(CC(=O)Nc2cccc(C)c2C)c2ccccc12 the results were HP1b binding inh 5.6%, JMJD2A Tudor -11.9%, L3MBTL1 inh -10.9%, G9a inh 4.4%, Sfp inh 44.7µM* and BAZ2B inh -3.7%.
Screening Nn1c(-c2cccc(Br)c2)n[nH]c1=S returned HP1b binding inh -10.0%, JMJD2A Tudor 35.5µM*, L3MBTL1 inh -2.8%, G9a inh 2.24µM*, Sfp inh inconclusive and BAZ2B inh inconclusive.
For COc1ccc(NC(=O)CCc2nnc3ccc(NCc4ccco4)nn23)cc1 the results were HP1b binding inh 20.9%, JMJD2A Tudor -28.2%, G9a inh 17.7%, Sfp inh -4.9% and BAZ2B inh -30.1%.
CCOc1cc(CNCCSc2nnnn2-c2ccccc2)cc(Cl)c1OC was read as HP1b binding inh 94.3%, JMJD2A Tudor -9.3%, G9a inh -1.3%[59 µM] and BAZ2B inh 20.9%.
Screening Cc1ccc2c(c1)c1c3n2CCNC3CCC1 (stereo not given) returned HP1b binding inh -7.6%, JMJD2A Tudor inconclusive, L3MBTL1 inh -5.1%, G9a inh -17.3%[59 µM], Sfp inh 4.2% and BAZ2B inh inconclusive.
Screening CC(=O)c1ccc(N2C(=O)[C@@H]3[C@H](C2=O)[C@H]2c4ccccc4C=NN2[C@@H]3C(C)=O)cc1 returned HP1b binding inh 31.0%, JMJD2A Tudor -15.2%, Sfp inh -27.2% and BAZ2B inh 13.5%.
CN1CCN(C(=O)C2=C[C@H](c3ccc4c(c3)OCO4)C[C@H](OCCCCO)O2)CC1 was read as HP1b binding inh 41.5% and JMJD2A Tudor -9.3%.
C/C(=N\Nc1cc(-c2ccccc2)nc(-c2ccc(Br)cc2)n1)c1cccc(N)c1 was read as HP1b binding inh -25.3% and JMJD2A Tudor inconclusive.
